# Results as given in PubChem BioAssay AID493035 (The Scripps Research Institute Molecular Screening Center, 2011).
# Among all 2,000 compounds or so, about 45 (2%) were called active.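 The calls were made as follows: active = inhibition above the mean of all tested compounds plus 3 SD (cut at about 49% in these data); inactive = the rest.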 The sample as a whole holds a higher share of actives than the screen did.
# Target: Perilipin-5 (Homo sapiens) + 1-acylglycerol-3-phosphate O-acyltransferase ABHD5 (Homo sapiens) (UniProt Q00G26+Q8WTS1)
# Sequence (Q00G26 whole entry, looked up): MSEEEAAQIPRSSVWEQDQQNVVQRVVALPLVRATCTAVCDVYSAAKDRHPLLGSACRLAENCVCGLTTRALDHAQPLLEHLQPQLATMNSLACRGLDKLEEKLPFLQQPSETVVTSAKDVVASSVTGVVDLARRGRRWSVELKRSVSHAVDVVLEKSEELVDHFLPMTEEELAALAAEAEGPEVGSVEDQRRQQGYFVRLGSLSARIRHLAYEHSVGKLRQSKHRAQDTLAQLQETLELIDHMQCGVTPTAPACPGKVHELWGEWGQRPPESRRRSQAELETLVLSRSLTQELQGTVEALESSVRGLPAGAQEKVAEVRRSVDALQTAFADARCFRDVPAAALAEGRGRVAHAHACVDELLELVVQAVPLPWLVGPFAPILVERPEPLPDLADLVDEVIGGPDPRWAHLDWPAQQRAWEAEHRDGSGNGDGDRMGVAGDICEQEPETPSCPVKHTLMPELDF
# Sequence (Q8WTS1 whole entry, looked up): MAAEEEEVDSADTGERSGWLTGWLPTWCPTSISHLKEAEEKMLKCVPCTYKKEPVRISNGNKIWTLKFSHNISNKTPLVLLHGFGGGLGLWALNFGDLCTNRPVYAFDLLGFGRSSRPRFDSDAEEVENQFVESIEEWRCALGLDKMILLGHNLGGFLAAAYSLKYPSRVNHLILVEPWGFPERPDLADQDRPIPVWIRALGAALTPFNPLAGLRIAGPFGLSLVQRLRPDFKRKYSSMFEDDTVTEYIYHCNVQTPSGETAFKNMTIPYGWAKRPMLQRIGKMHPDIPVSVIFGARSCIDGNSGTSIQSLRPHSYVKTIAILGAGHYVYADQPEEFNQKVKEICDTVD
# Assay: blockers of ABHD5 binding to perilipin-5 – cell lysate, split luciferase complementation, luminescence, NIH validation set, pilot screen (AID 493035);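 as to inhibition: 0% = DMSO only wells while the 100% control is not stated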
# Details: split G. princeps luciferase complementation, lysates, 4 h; at 7.9 µM, hits give high values
row,SMILES,inhibition
1,Cc1oc2c(C)c3oc(=O)c4c(c3cc2c1C)CCCC4,1.69% (inactive)
2,O=C(O)C1Cc2ccccc2CN1S(=O)(=O)c1ccccc1 (stereo not drawn),3.15% (inactive)
3,C[C@]12CC[C@@H]3c4ccc(O)cc4C(=O)C[C@H]3[C@@H]1CC[C@@H]2O,9.16% (inactive)
4,c1cc(-c2ccncc2)ccn1,-3.86% (inactive)
5,COc1ccccc1C(CCN(Cc1ccccc1)C(C)=O)c1ccco1 (stereo not drawn),7.01% (inactive)
6,Cc1ccc(C2=NOC(=O)/C2=C\C=C\c2ccccc2)cc1,94.4% (active)
7,COc1ccc(NC(=O)CC2C(=O)N(C)C(=S)N2Cc2ccncc2)cc1 (stereo not drawn),-3.37% (inactive)
8,S=C(NCc1ccccc1)NCc1cccc(CNC(=S)NCc2ccccc2)c1,10.2% (inactive)
9,O=C(O)CCn1c(=S)n(CCC(=O)O)c2ccccc21,8.91% (inactive)
10,Cn1c(=O)c(C(=O)NCCO)c(O)c2ccccc21,-4.23% (inactive)
11,O=C1ON=C(c2ccc(Cl)cc2)/C1=C/c1ccc(O)cc1,70.2% (active)
12,COc1ccc(CCn2c(C)nc3c(c(=O)c4ccccc4n3C)c2=O)cc1,11% (inactive)
13,COc1ccc(C(=O)Nc2ccccc2C(=O)NCCCn2ccnc2)cc1,-6.29% (inactive)
14,CC(C)[C@H](NC(=O)[C@@H]1CSCN1C(=O)OC(C)(C)C)C(=O)NCC1CCC(C(=O)O)CC1 (stereo partly drawn),-18.6% (inactive)
15,CCc1cc(=O)oc2cc3occ(-c4ccc(OC)c(F)c4)c3cc12,14.2% (inactive)
16,CC(CN1c2ccccc2Sc2ccccc21)N(C)C (stereo not drawn),-12.2% (inactive)
17,CCCCc1oc2ccccc2c1C(=O)c1cc(I)c(OCCN(CC)CC)c(I)c1,-3.91% (inactive)
18,CSCCC(NC(=O)/C(=C/c1ccc2c(c1)OCO2)NC(=O)c1cccc([N+](=O)[O-])c1)C(=O)O (stereo not drawn),5.37% (inactive)
19,O=C(NO)c1ccccc1O,-11.8% (inactive)
20,COc1cc2c3c(c1)C(C)CC(C)(C)N3C(=O)C2=O (stereo not drawn),3.84% (inactive)
21,c1ccc(Cn2ncc3c(Nc4ccccc4)ncnc32)cc1,-6.21% (inactive)
22,COc1ccc(/C=C2\CCn3c2nc2cc(C(=O)O)ccc2c3=O)cc1OC,-3.54% (inactive)
23,O=C1N[C@@H](Cc2cnc[nH]2)C(=O)N2CCC[C@@H]12,-13.3% (inactive)
24,Cc1ccc(S(=O)(=O)n2ccnc2)cc1C,-3.74% (inactive)
25,COc1ccc(CNCCC(c2ccc(F)cc2)c2ccc(OC(C)C)cc2)cc1OC (stereo not drawn),-5.38% (inactive)

row,SMILES,inhibition
1,COC(=O)C1=C(C)NC(C)=C([N+](=O)[O-])C1c1ccccc1C(F)(F)F (stereo not drawn),-2.75% (inactive)
2,NC(N)=N/N=C/c1ccc(OS(=O)(=O)c2ccccc2)cc1,-1.57% (inactive)
3,COc1ccccc1C(=O)Nc1cc2cc(Br)ccc2oc1=O,-7.35% (inactive)
4,CCSC(SCC)[C@H](O)[C@@H](O)[C@H](O)[C@H](O)CO,-2.61% (inactive)
5,CC12CCC(C(=O)N3CCc4ccccc43)(CC1=O)C2(C)C (stereo not drawn),-4.02% (inactive)
6,O=C(/C=C/c1ccc2c(c1)OCO2)NCc1ccc(F)cc1,1.71% (inactive)
7,CC1(C)CC(NC(=O)C23CCC(C)(C(=O)C2=O)C3(C)C)CC(C)(C)N1 (stereo not drawn),-7.41% (inactive)
8,CC(C)(C)N1NC2(CCCCC2)NC1=S,6.12% (inactive)
9,COc1ccccc1C(CC(=O)Nc1ccccc1C)c1ccc(OC(C)C)cc1 (stereo not drawn),1.65% (inactive)
10,CCCOc1ccc(-c2cc(C(=O)NCC3CCCO3)c3ccccc3n2)cc1 (stereo not drawn),-0.81% (inactive)
11,CCc1oc2ccccc2c1C(=O)c1cc(Br)c(O)c(Br)c1,50.7% (active)
12,O=C(/C=C/Sc1ccccc1)c1ccccc1,85.6% (active)
13,COc1ccc(C(=O)Oc2ccc3c(C)cc(=O)oc3c2C(C)=O)cc1,2.94% (inactive)
14,COc1ccc2cc[nH]c2c1,5.24% (inactive)
15,Cc1nnc(SCC(=O)N2CCCC(C(=O)c3ccc(Cl)cc3)C2)o1 (stereo not drawn),0.98% (inactive)
16,COc1ccccc1CCn1cnc2c3cc(C)ccc3n(C)c2c1=O,12.2% (inactive)
17,COc1ccc2nc(C)cc(Nc3ccccc3O)c2c1,-5.57% (inactive)
18,CC(C)CCOCC(=O)Nc1cccc(C(=O)O)c1,-0.57% (inactive)
19,COc1ccc(O)c(C(=O)/C=C/c2cc3ccccc3o2)c1,73.2% (active)
20,COc1ccc(C(=O)COc2ccc(F)cc2)c(O)c1,-6.5% (inactive)
21,CC(=O)OC(CC(=O)O)C[N+](C)(C)C (stereo not drawn),-14.8% (inactive)
22,CC1(C)c2ccccc2N2CC(=O)NC21/C=C/c1ccco1 (stereo not drawn),50.2% (active)
23,CC(=O)Nc1ccc2[nH]c(C)c(CC=C(Cl)Cl)c(=O)c2c1,-10.7% (inactive)
24,CC1(c2ccccc2)CC(C)(C)N2C(=O)C(=O)c3cccc1c32 (stereo not drawn),59.8% (active)
25,C=CCC1(O)C(=O)N2C(=C1C(=O)N1CCOCC1)c1ccccc1CC2(C)C (stereo not drawn),0.31% (inactive)

row,SMILES,inhibition
1,CCOc1cc2c(cc1OCC)C(c1ccccc1)N(c1ccc(C(=O)O)cc1)C(=O)C2 (stereo not drawn),5.15% (inactive)
2,CSCCC(NC(C)=O)C(=O)Oc1ccc2c3c(c(=O)oc2c1)CCCC3 (stereo not drawn),1.97% (inactive)
3,O=C(CCCCCCCC(=O)c1ccccc1)c1ccccc1,-4.5% (inactive)
4,O=C(/C=C/c1ccccc1)/C=C/c1ccccc1,92.3% (active)
5,Cc1cc(=O)c2c(O)c(O)ccc2o1,-3.3% (inactive)
6,Cc1nonc1CN(C)C(=O)c1ccc(OC2CCN(C(=O)c3cccnc3)CC2)cc1,2.15% (inactive)
7,COc1ccc(/C=C2\CC/C(=C\c3ccc(OC)c(OC)c3)C2=O)cc1OC,72.8% (active)
8,CCCCNC(=O)NS(=O)(=O)c1ccc(C)cc1,-4.64% (inactive)
9,O=C(/C=C/c1ccco1)N1CCN(c2ccccc2)CC1,2.96% (inactive)
10,CSCCC(NC(=O)OC(C)(C)C)C(=O)Oc1ccc2c(=O)c(-c3ccc4c(c3)OCCO4)coc2c1 (stereo not drawn),69.1% (active)
11,Cc1cccc(C(=O)c2cccc(C)c2)c1,-8.84% (inactive)
12,CC(C)OC(=O)CC1C(=O)NCCN1C(=S)NC(=O)c1cccs1 (stereo not drawn),-6.51% (inactive)
13,OC[C@@H](O)[C@@H](O[C@H]1O[C@H](CO)[C@@H](O)[C@H](O)[C@H]1O)[C@H](O)[C@@H](O)CO,-8.59% (inactive)
14,O=C(/C=C/c1ccc2c(c1)OCO2)c1ccccn1,55.7% (active)
15,COc1ccc2cc(-c3nc4ccccc4n3C)c(=O)oc2c1,-5.19% (inactive)
16,COc1cccc(OCC(O)CO)c1 (stereo not drawn),-6.51% (inactive)
17,Cc1cc(C)c(NC(=O)NC(=O)C(Cl)(Cl)Cl)c(C)c1,-18.5% (inactive)
18,CC1=CC(C)(C)N2C(=O)C3(NCCc4c3[nH]c3ccccc43)c3cc(C)cc1c32 (stereo not drawn),-1.07% (inactive)
19,CCS(=O)(=O)Nc1cc(OC)c(OC)cc1Cc1nccc2cc(OC)c(OC)cc12,-5.76% (inactive)
20,CC(CCc1ccccc1)NC(=O)/C=C/c1ccccc1 (stereo not drawn),0.97% (inactive)
21,COc1ccccc1C(=O)Oc1ccc2c(c1)O/C(=C\c1ccncc1)C2=O,35.9% (inactive)
22,CS(=O)(=O)Oc1ccc2c(c1)O/C(=C\C=C\c1ccccc1)C2=O,53.5% (active)
23,Cc1ccc(S(=O)(=O)N2CCC(C(=O)N[C@@H](C)C(=O)NC3CCS(=O)(=O)C3)CC2)cc1 (stereo partly drawn),-6.13% (inactive)
24,CC12COC3(C(=O)Nc4ccc(F)cc4)CC1CCC32C (stereo not drawn),-5.49% (inactive)
25,COc1ccc(/C=C2\CCc3ccccc3C2=O)c(OC)c1OC,-7.62% (inactive)

row,SMILES,inhibition
1,COc1ccc(/C=C/C(=O)Nc2ccccc2C(=O)O)cc1OC,-12.4% (inactive)
2,COc1cc(C2Nc3ccccc3NC3=C2C(=O)CC(c2ccc(OC)c(OC)c2)C3)ccc1O (stereo not drawn),1.84% (inactive)
3,N#C/C(C(N)=O)=c1/ccc2c(c1)N1C3=C(CCCC3)CC3CCCCC31N=2 (stereo not drawn),25.4% (inactive)
4,N#C/C(=C\c1ccc(O)c(O)c1)C(=O)NCCCc1ccccc1,28.2% (inactive)
5,C/C(=N\NC(=O)C1(C)CC1(Br)Br)c1ccc([N+](=O)[O-])cc1 (stereo not drawn),-8.2% (inactive)
6,O=C(CN1CC[n+]2c(-c3cccs3)csc21)c1ccc(Br)cc1,51.8% (active)
7,O=C1CCCN1C(=O)CCC(=O)N1CCCC1=O,4.49% (inactive)
8,CC(C)N1C(=O)/C(=C\c2nc3ccccc3c(=O)[nH]2)c2ccccc21,64.9% (active)
9,COc1ccc(O)c(C2=Nc3ccccc3N=C(c3ccccc3)C2)c1,-11.4% (inactive)
10,CC(=O)CCc1oc2ccccc2c1-c1ccccc1,-0.95% (inactive)
11,COC(=O)C1=C(C)NC(C)=C(C(=O)OC)C1c1ccccc1[N+](=O)[O-],active
12,CC1(C)c2ccccc2N2CC(=O)N(CC(N)=O)C21C (stereo not drawn),4.9% (inactive)
13,O=C(Nc1cccc(C(=O)O)c1)/C(=C\c1ccccc1)NC(=O)c1ccccc1,-2.05% (inactive)
14,O=C(c1ccccc1F)c1cc2c(cc1[N+](=O)[O-])OCCO2,2.64% (inactive)
15,O=C1C=CC(=O)C(C2=C3C(=O)N(CCc4ccccc4)CC(=O)N3CCC2)=C1,74.5% (active)
16,CC(=Nc1ccccc1)C1=C(O)CCCC1=O,0.34% (inactive)
17,COc1ccccc1/C=C/C(=O)OCCN1CCOCC1,-8.59% (inactive)
18,CNc1nc(N(C)C)nc(N(C)C)n1,-0.61% (inactive)
19,Cc1ccc(CSCC(=O)NCCCN2CCOCC2)cc1,2.33% (inactive)
20,COc1ccc(-c2cc(C(=O)N3CCOCC3)c3cc(C)ccc3n2)cc1,-3.27% (inactive)
21,CC(=O)N(CCC(Cc1ccccc1)c1ccco1)Cc1ccco1 (stereo not drawn),39.1% (inactive)
22,O=C(Nc1ncc2c(n1)CC(c1ccco1)CC2=O)c1ccco1 (stereo not drawn),0.31% (inactive)
23,COc1ccc2oc(=O)c(C(=O)N3CCN(c4ccccc4)CC3)cc2c1,9.11% (inactive)
